# From paper PMC12214610
# Columns and labels:
# [1] = target: 30S ribosome-binding factor (UniProt P0A7G2)
# [2] = target: Large ribosomal subunit protein uL24 (UniProt P60624)
# [3] = target: Small ribosomal subunit protein uS13 (UniProt P0A7S9)
# Actin, cytoplasmic 2 = Actin, cytoplasmic 2 (UniProt P63261)
# [4] = target: Elongation factor 1-alpha 1 (UniProt P68104)
# [5] = target: Heat shock 70 kDa protein 1B (UniProt P0DMV9)
# [6] = target: Heat shock cognate 71 kDa protein (UniProt P11142)
# Chain of Heat shock cognate 71 kDa protein (P11142 whole entry): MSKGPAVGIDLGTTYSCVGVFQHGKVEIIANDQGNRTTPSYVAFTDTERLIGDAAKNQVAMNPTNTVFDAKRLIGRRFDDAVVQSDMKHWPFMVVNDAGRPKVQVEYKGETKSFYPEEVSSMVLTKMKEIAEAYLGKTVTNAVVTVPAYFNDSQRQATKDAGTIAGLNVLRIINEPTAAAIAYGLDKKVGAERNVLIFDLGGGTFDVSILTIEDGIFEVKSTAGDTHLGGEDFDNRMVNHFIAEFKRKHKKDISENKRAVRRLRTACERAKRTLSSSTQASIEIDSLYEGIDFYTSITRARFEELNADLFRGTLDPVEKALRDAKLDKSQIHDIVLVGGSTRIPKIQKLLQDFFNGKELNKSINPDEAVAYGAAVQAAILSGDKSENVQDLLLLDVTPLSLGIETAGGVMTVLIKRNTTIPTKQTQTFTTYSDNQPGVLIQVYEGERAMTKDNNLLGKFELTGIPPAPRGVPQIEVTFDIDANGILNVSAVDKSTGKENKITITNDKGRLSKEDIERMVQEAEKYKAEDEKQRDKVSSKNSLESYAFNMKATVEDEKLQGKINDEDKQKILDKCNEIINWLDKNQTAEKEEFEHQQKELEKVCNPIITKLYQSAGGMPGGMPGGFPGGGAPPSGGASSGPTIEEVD
# [7] = target: Peptidyl-prolyl cis-trans isomerase A (UniProt P62937)
# [8] = target: Adenylyl cyclase-associated protein 1 (UniProt Q01518)
# Cofilin-1 = Cofilin-1 (UniProt P23528)
# Chain of Cofilin-1 (P23528 whole entry): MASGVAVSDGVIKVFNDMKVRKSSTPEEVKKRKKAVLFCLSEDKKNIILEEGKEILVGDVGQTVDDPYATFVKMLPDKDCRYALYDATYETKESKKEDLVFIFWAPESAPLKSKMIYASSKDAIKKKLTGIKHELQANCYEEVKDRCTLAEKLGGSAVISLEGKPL
# [9] = target: DNA-binding protein HU-beta (UniProt P0ACF4)
# [10] = target: Large ribosomal subunit protein bL9 (UniProt P0A7R1)
# [11] = target: Large ribosomal subunit protein eL20 (UniProt Q02543)
# [12] = target: Large ribosomal subunit protein eL24 (UniProt P83731)
# [13] = target: Small ribosomal subunit protein uS11 (UniProt P62263)
# [14] = target: Small ribosomal subunit protein uS4 (UniProt P46781)
# [15] = target: Large ribosomal subunit protein eL6 (UniProt Q02878)
# [16] = target: Large ribosomal subunit protein uL2 (UniProt P60422)
# [17] = target: Large ribosomal subunit protein uL22 (UniProt P61175)
# [18] = target: Large ribosomal subunit protein uL4 (UniProt P36578)
# [19] = target: Small ribosomal subunit protein bS21 (UniProt P68679)
# [20] = target: Small ribosomal subunit protein uS19 (UniProt P0A7U3)
# Chain of Profilin-1, P07737 (P07737 whole entry): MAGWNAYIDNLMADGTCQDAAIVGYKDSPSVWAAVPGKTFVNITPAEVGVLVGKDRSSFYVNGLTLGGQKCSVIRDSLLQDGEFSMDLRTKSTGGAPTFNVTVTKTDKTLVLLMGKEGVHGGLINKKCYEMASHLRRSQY
# Chain of Heat shock 70 kDa protein 1B (P0DMV9 whole entry): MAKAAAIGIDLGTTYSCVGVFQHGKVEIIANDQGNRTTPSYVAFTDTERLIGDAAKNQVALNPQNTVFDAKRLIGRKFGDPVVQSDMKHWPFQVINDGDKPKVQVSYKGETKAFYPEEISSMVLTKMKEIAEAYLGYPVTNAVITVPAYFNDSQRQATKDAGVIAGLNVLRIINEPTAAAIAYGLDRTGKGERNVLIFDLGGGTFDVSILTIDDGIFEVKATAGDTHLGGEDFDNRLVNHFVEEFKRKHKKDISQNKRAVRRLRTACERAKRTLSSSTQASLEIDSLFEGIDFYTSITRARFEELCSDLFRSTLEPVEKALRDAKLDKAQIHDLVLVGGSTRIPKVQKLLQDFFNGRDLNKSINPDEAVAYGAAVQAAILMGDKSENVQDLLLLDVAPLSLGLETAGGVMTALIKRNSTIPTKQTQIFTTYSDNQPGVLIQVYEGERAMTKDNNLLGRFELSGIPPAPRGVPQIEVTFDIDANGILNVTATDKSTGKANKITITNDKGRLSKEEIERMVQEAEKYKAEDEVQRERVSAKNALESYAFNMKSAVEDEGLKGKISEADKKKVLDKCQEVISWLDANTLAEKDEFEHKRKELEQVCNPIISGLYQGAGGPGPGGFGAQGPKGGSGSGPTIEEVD
substance,measurement,setting,value
"Small ribosomal subunit protein uS7, P02359",listed as a hit,[1],yes
same,listed as a hit,[2],yes
same,listed as a hit,[3],yes
"Elongation factor 2, P13639",listed as a hit,"Actin, cytoplasmic 2",yes
same,listed as a hit,[4],yes
"Polyubiquitin-B, P0CG47",listed as a hit,"Actin, cytoplasmic 2",yes
same,listed as a hit,[5],yes
same,listed as a hit,[6],yes
same,listed as a hit,[7],yes
"Actin, alpha skeletal muscle, P68133",listed as a hit,[8],yes
"Profilin-1, P07737",listed as a hit,Cofilin-1,yes
"Large ribosomal subunit protein bL19, P0A7K6",listed as a hit,[9],yes
"Peptidyl-prolyl cis-trans isomerase A, P62937",listed as a hit,[4],yes
"Large ribosomal subunit protein bL28, P0A7M2",listed as a hit,[10],yes
"Small ribosomal subunit protein uS4, P46781",listed as a hit,[11],yes
"Large ribosomal subunit protein uL4, P36578",listed as a hit,[12],yes
same,listed as a hit,[13],yes
same,listed as a hit,[14],yes
"Large ribosomal subunit protein eL28, P46779",listed as a hit,[15],yes
"Large ribosomal subunit protein bL9, P0A7R1",listed as a hit,[16],yes
"Large ribosomal subunit protein bL32, P0A7N4",listed as a hit,[17],yes
"Large ribosomal subunit protein uL16, P27635",listed as a hit,[18],yes
same,listed as a hit,[14],yes
"Small ribosomal subunit protein bS18, P0A7T7",listed as a hit,[19],yes
"Large ribosomal subunit protein bL31, P0A7M9",listed as a hit,[20],yes
